The target of one assay is SKI. As to the kind of experiment: pooled miR-30 sensor sort-seq; sequence = guide strand. The following applies: shRNA.
On to TTACACTTGCCGAAGCACTCGT, for which the sensor-assay potency score (higher = more potent) came out at 0.441. In the case of TCACTCGCTGACACTGCGGGGG, the sensor-assay potency score (higher = more potent) was -0.224. The same measure, in the same setting: the value for TTCTTCTCGTTCTCGGCGCGGA was -0.778.

Turning to TACACTTGCCGAAGCACTCGTG, the sensor-assay potency score (higher = more potent) is -0.466. For TTGGTGATGAGCCCGCACGAGG, the sensor-assay potency score (higher = more potent) is -1.78.

For the sequence TGGAGCTCGTCGCACACCGCGT, the sensor-assay potency score (higher = more potent) is -1.77. On the same count and under the same terms, with TAGGAGTAGAAGCTGTCTCGGA the figure was 0.278; with TAGATGTGGAGCTCGTCGCACA, -1.04. For TACGGTCTCGCAGCGCTCGGTG, the sensor-assay potency score (higher = more potent) was -1.18. For TCTCACTCGCTGACACTGCGGG, the sensor-assay potency score (higher = more potent) is -0.587. The same measure, in the same setting: with TTTCTCCTTCACGTCGTCCAGG the figure was -1.07; with TTTGGCTTCCTTGGTGTCCAGG, -1.03.

Another assay has as its target SLAIN1. The assay is described as above. The following applies: shRNA.
TATGTCTTGATACAGATGCTGA: the sensor-assay potency score (higher = more potent) was -0.777. As for TTGAGTCAAAACTCTGACTATT, the sensor-assay potency score (higher = more potent) is -1.16. On the same count and under the same terms, the value for TGAAGTAGAAGCATAATCTTGC was 0.776. The same measure, in the same setting: the value for TTGAGGTGAATAATACTGTTGC was -0.0982; that for TTGCCTGAGACTTTCTTCTTGC was 0.429; that for TTCTTGAAATTCCATTTCCAGC was -1.69. As to TTCTTCTTGCAGACGAGCCATG, the sensor-assay potency score (higher = more potent) was -1.37. On the same count and under the same terms, with TACATGTCCCTTTTTTTCCTGA the figure was -0.235; with TTCTTCGGAGCTTATCTCCATT, -0.767. Same read-out and setting: with TATATTAAAACACAAAAGGGAA the figure was -0.738. Still for that read-out and setting: with TATTTGAAGGAAAATACTGGGA the figure was 0.189. The sequence TTTATTGCCAACGAAGGTCTTG gave a sensor-assay potency score (higher = more potent) of 0.0936.

(Values after the OligoGym collection.)
Note: reference of the scale not given here.
